Laboratory results as given in PubChem BioAssay (NCI).
The panel holds about 83,000 compounds, 20% with a hit somewhere; the sample as a whole holds those more often.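 Cell lines were cultured in 96-well plates, exposed to a single compound concentration, and assessed for percent growth 48 hours later.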 The source made the active and inactive calls. The calls were made as follows: active = growth percent below 10; inactive = the rest.

Experiments:
Experiment in all cases: NCI-60 one-dose screen, 48 h (100 = growth as untreated, 0 = no growth, -100 = all killed)
Conditions in all cases: 10 µM unless noted
NCI-H23 lung = test system: NCI-H23 lung
NCI-H226 lung = test system: NCI-H226 lung
NCI-H322M lung = test system: NCI-H322M lung
HOP-62 NSCLC = test system: HOP-62 NSCLC
NCI-H460 lung = test system: NCI-H460 lung
HOP-92 NSCLC = test system: HOP-92 NSCLC
NCI-H522 lung = test system: NCI-H522 lung
A549/ATCC NSCLC = test system: A549/ATCC NSCLC
786-0 renal = test system: 786-0 renal
COLO 205 colon = test system: COLO 205 colon

Measured: growth

COc1ccc(OC)c(Nc2nc3nonc3nc2Nc2cc(OC)ccc2OC)c1
active: HOP-62 NSCLC -12.8% | 786-0 renal -23.8%
inactive: NCI-H23 lung 50% | NCI-H226 lung 50.3% | NCI-H322M lung 68.6% | NCI-H460 lung 22% | HOP-92 NSCLC 13.2% | NCI-H522 lung 37.7% | A549/ATCC NSCLC 20.7% | COLO 205 colon 93.7%

C/C(=N\NC(N)=S)c1nc2ccc(Cl)cc2[nH]1
inactive: NCI-H23 lung 75.4% | NCI-H226 lung 46.3% | NCI-H322M lung 70% | HOP-62 NSCLC 43% | NCI-H460 lung 15.3% | HOP-92 NSCLC 79.5% | NCI-H522 lung 34% | A549/ATCC NSCLC 34.4% | 786-0 renal 31.2% | COLO 205 colon 45%

COc1ccc(/C(C)=C(\c2ccc(Cl)cc2)c2ccc(OCCN3CCCCCC3)cc2)cc1F
inactive: NCI-H23 lung 54.1% | NCI-H226 lung 71% | NCI-H322M lung 83.3% | HOP-62 NSCLC 36.3% | HOP-92 NSCLC 73.3% | NCI-H522 lung 65.9% | A549/ATCC NSCLC 55% | COLO 205 colon 22.3%
active: NCI-H460 lung 8.63% | 786-0 renal 4.15%

Clc1ccc(/C=C/c2nc(Nc3ccc(Cl)cc3)c3ccccc3n2)cc1
inactive: NCI-H23 lung 93.1% | NCI-H226 lung 92.6% | NCI-H322M lung 96.4% | HOP-62 NSCLC 120% | NCI-H460 lung 103% | HOP-92 NSCLC 107% | NCI-H522 lung 90.8% | A549/ATCC NSCLC 102% | 786-0 renal 102% | COLO 205 colon 112%

COc1ccc(-c2cc(-c3ccc(Nc4nc(Nc5ccccc5)nc(Nc5ccc(Cl)cc5)n4)cc3)nc(N)n2)cc1
inactive: NCI-H23 lung 56.6% | NCI-H226 lung 81.2% | NCI-H322M lung 83.3% | HOP-62 NSCLC 57.2% | NCI-H460 lung 61.6% | HOP-92 NSCLC 37.6% | NCI-H522 lung 76.3% | A549/ATCC NSCLC 79.5% | 786-0 renal 51.5% | COLO 205 colon 68.4%

O[C@H]1CO[C@H]2[C@@H]1OC[C@@H]2Oc1ccc(Nc2ccnc(Nc3ccc(O[C@H]4CO[C@H]5[C@@H]4OC[C@@H]5O)c(Cl)c3)n2)cc1Cl
inactive: A549/ATCC NSCLC 21.7% | 786-0 renal 24.7% | COLO 205 colon 12%
active: NCI-H23 lung -1.73% | NCI-H226 lung 4.09% | NCI-H322M lung -4.12% | HOP-62 NSCLC -28.9% | NCI-H460 lung 1.27% | HOP-92 NSCLC -20% | NCI-H522 lung -4.53%

COc1ccc(/C(C)=C(\c2ccc(Cl)cc2)c2ccc(OCCN(C)C)cc2)cc1F
inactive: NCI-H23 lung 86.7% | NCI-H226 lung 95.5% | NCI-H322M lung 77.4% | HOP-62 NSCLC 64.8% | NCI-H460 lung 22.2% | HOP-92 NSCLC 65.6% | NCI-H522 lung 87.5% | A549/ATCC NSCLC 59% | 786-0 renal 62.9% | COLO 205 colon 26%

C[C@@H]1CC[C@@H]2[C@@H]1[C@H](OC(=O)/C=C/c1ccccc1)[C@]1(CCCOCCOCCOCCOC(=O)CCCC[C@@H]3SC[C@@H]4NC(=O)N[C@@H]43)C[C@@H](OC(=O)CO)[C@@]2(C)O1
inactive: NCI-H23 lung 102% | NCI-H226 lung 105% | NCI-H322M lung 92.6% | HOP-62 NSCLC 99.3% | NCI-H460 lung 106% | HOP-92 NSCLC 108% | NCI-H522 lung 85% | A549/ATCC NSCLC 97.7% | 786-0 renal 97.6% | COLO 205 colon 112%

CN(C)c1ccc(-c2cc(-c3ccc(Nc4nc(Nc5ccccc5)nc(Nc5ccc(Cl)cc5)n4)cc3)nc(N)n2)cc1
inactive: NCI-H23 lung 48% | NCI-H226 lung 59% | NCI-H322M lung 66.3% | HOP-62 NSCLC 33.1% | NCI-H460 lung 41.7% | NCI-H522 lung 55.6% | A549/ATCC NSCLC 43.4% | 786-0 renal 10.6% | COLO 205 colon 58.1%
active: HOP-92 NSCLC -3.41%

Cc1nc(Nc2ccc(NC(=S)Nc3ccccc3)cc2)nc2nc(Nc3ccc(S(=O)(=O)O)cc3)[nH]c(=O)c12
inactive: NCI-H23 lung 95.8% | NCI-H226 lung 123% | NCI-H322M lung 122% | HOP-62 NSCLC 105% | NCI-H460 lung 108% | HOP-92 NSCLC 75.7% | NCI-H522 lung 86.9% | A549/ATCC NSCLC 111% | 786-0 renal 103% | COLO 205 colon 113%

Cc1cc(C)on1
inactive: NCI-H23 lung 109% | NCI-H226 lung 103% | NCI-H322M lung 111% | HOP-62 NSCLC 111% | NCI-H460 lung 116% | HOP-92 NSCLC 89.3% | NCI-H522 lung 107% | A549/ATCC NSCLC 97.9% | 786-0 renal 101% | COLO 205 colon 112%

Cc1nc(-c2ccccc2)cc2c(O)c(C(=O)N/N=C/c3ccc(N(C)C)cc3)[nH]c(=O)c12
inactive: NCI-H23 lung 78.1% | NCI-H226 lung 107% | NCI-H322M lung 90.5% | HOP-62 NSCLC 77.3% | NCI-H460 lung 94.9% | HOP-92 NSCLC 32% | NCI-H522 lung 72.7% | A549/ATCC NSCLC 40.5% | 786-0 renal 79.2% | COLO 205 colon 109%

Nc1c(-c2nc3ccccc3c(=O)[nH]2)nnn1-c1ccc(Cl)cc1
inactive: NCI-H23 lung 78.9% | NCI-H226 lung 102% | NCI-H322M lung 78.3% | HOP-62 NSCLC 57.2% | NCI-H460 lung 56.2% | HOP-92 NSCLC 101% | NCI-H522 lung 52.5% | A549/ATCC NSCLC 40.6% | 786-0 renal 82.2% | COLO 205 colon 98.6%

Cn1ncc2c(Nc3ccc(Br)cc3)nc(Nc3ccc(Br)cc3)nc21
inactive: NCI-H23 lung 27.5% | NCI-H226 lung 62.1% | NCI-H322M lung 73% | HOP-62 NSCLC 23.8% | NCI-H522 lung 44.8% | A549/ATCC NSCLC 48.1% | COLO 205 colon 64%
active: NCI-H460 lung 8.2% | HOP-92 NSCLC 7.66% | 786-0 renal -38.9%

CCCCCCCCc1cc[n+](CC(=O)c2ccc(Br)cc2)cc1
inactive: NCI-H23 lung 49.5% | NCI-H226 lung 53.6% | NCI-H322M lung 96.2% | HOP-92 NSCLC 24.1% | 786-0 renal 16.6%
active: HOP-62 NSCLC 8% | NCI-H460 lung -84.9% | NCI-H522 lung -91.5% | A549/ATCC NSCLC -84.1% | COLO 205 colon -89.6%

COc1ccc(Cn2cnc3cc(C(=O)Nc4cccc5ccccc45)ccc32)c(OC)c1
active: NCI-H460 lung 1.11% [30 µM] | NCI-H522 lung 3.89% [30 µM] | COLO 205 colon -21.6% [30 µM]
inactive: NCI-H23 lung 32.9% [30 µM] | NCI-H226 lung 14.5% [30 µM] | NCI-H322M lung 45% [30 µM] | HOP-62 NSCLC 41.6% [30 µM] | HOP-92 NSCLC 21.1% [30 µM] | A549/ATCC NSCLC 16% [30 µM] | 786-0 renal 20.3% [30 µM]

COc1cc2oc(-c3cccc(C(=O)Nc4ccc(C)cc4)c3)cc(=O)c2c(OC)c1OC
active: NCI-H522 lung 6.72% | COLO 205 colon 1.73%
inactive: NCI-H23 lung 44.6% | NCI-H226 lung 62.5% | NCI-H322M lung 51.1% | HOP-62 NSCLC 22.1% | NCI-H460 lung 24.9% | HOP-92 NSCLC 22% | A549/ATCC NSCLC 33.8% | 786-0 renal 22.1%

Cc1nc(Nc2ccc(NC(=S)Nc3ccccc3)cc2)nc2nc(Nc3cccc(Cl)c3)[nH]c(=O)c12
inactive: NCI-H23 lung 92.4% | NCI-H226 lung 99.2% | NCI-H322M lung 183% | HOP-62 NSCLC 91.7% | NCI-H460 lung 114% | HOP-92 NSCLC 60.4% | NCI-H522 lung 34.4% | A549/ATCC NSCLC 86.1% | 786-0 renal 98.7% | COLO 205 colon 122%

Nc1c(-c2nc3ccc(Br)cc3c(=O)[nH]2)nnn1-c1ccccc1
inactive: NCI-H23 lung 82.6% | NCI-H226 lung 107% | NCI-H322M lung 71.5% | HOP-62 NSCLC 87% | NCI-H460 lung 43.5% | HOP-92 NSCLC 94.7% | NCI-H522 lung 73.9% | A549/ATCC NSCLC 74.8% | 786-0 renal 87.6% | COLO 205 colon 102%

CCCCCCCCCCCCCCCCCC1=NCCN1C(=O)OCCO
inactive: NCI-H23 lung 76.9% | NCI-H226 lung 78.5% | NCI-H322M lung 51.1% | HOP-62 NSCLC 52.6% | HOP-92 NSCLC 56.5% | NCI-H522 lung 11.1% | 786-0 renal 87.2%
active: NCI-H460 lung 7.14% | A549/ATCC NSCLC -72.4% | COLO 205 colon -72.9%

CN(C)CCN1C(=O)c2cccc3c(-c4ccc(-c5nc6c7ccccc7c7ccccc7c6[nH]5)cc4)ccc(c23)C1=O
inactive: NCI-H23 lung 109% | NCI-H226 lung 101% | NCI-H322M lung 114% | HOP-62 NSCLC 106% | NCI-H460 lung 111% | HOP-92 NSCLC 71.3% | NCI-H522 lung 94.2% | A549/ATCC NSCLC 90.4% | 786-0 renal 18.2% | COLO 205 colon 105%

CC(=O)c1sc(-c2ccccc2)cc1N
inactive: NCI-H23 lung 101% | NCI-H226 lung 96.6% | NCI-H322M lung 96.9% | HOP-62 NSCLC 94.4% | NCI-H460 lung 102% | HOP-92 NSCLC 97.7% | NCI-H522 lung 72.5% | A549/ATCC NSCLC 76% | 786-0 renal 92.7% | COLO 205 colon 109%

COc1ccc(NC(=O)C(=O)c2c[nH]c3ccc(F)cc23)cc1
inactive: NCI-H23 lung 97.8% | NCI-H226 lung 101% | NCI-H322M lung 73% | HOP-62 NSCLC 103% | NCI-H460 lung 90.7% | HOP-92 NSCLC 99.2% | NCI-H522 lung 85.1% | A549/ATCC NSCLC 78.7% | 786-0 renal 56.1% | COLO 205 colon 104%

O=C(Nc1cccc2[nH]c(C(F)(F)F)nc12)c1cc(Cl)ccc1Cl
inactive: NCI-H226 lung 34.4% | NCI-H322M lung 45.9% | HOP-62 NSCLC 32.1% | NCI-H460 lung 17.2% | A549/ATCC NSCLC 19.8% | 786-0 renal 47.1% | COLO 205 colon 24.6%
active: NCI-H23 lung -3.56% | HOP-92 NSCLC -11% | NCI-H522 lung -13.2%
